Read-out in assay [1]: succinate dehydrogenase complex iron sulfur subunit B (SDHB), SDHB (gene 6390)
The assay is described as follows: LTEA_HepaRG_SDHB: Life Technologies and Expression Analysis (LTEA) Assay for succinate dehydrogenase complex iron sulfur subunit B (SDHB) using HepaRG (AID 2283528; active means hit-call score of the fitted dose curve at least 0.9, where 1 is the maximum; inactive means score below 0.9). The note with it: mRNA level, 48 h; actives raise or lower the signal. Put shortly: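 Readout is SDHB transcript level by qRT-PCR, normalised to three housekeeping genes and fitted bidirectionally against 0.5% DMSO vehicle. Human HepaRG cells were treated for 48 h at up to 100 uM.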

Read-out in assay [2]: Signal transducer and activator of transcription 3 (Homo sapiens) (UniProt P40763)
The assay is described as follows: LTEA_HepaRG_STAT3: Life Technologies and Expression Analysis (LTEA) Assay for Signal transducer and activator of transcription (STAT3) using HepaRG (AID 2283529; active means hit-call score of the fitted dose curve at least 0.9, where 1 is the maximum; inactive means score below 0.9). The note with it: mRNA level, 48 h; actives raise or lower the signal. Put shortly:
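Differentiated HepaRG cells, serum-free induction medium, dosed 48 h in duplicate, 8 half-log concentrations from 100 uM in 0.5% DMSO. STAT3 mRNA by qRT-PCR, normalised to ACTB, GAPDH, POLR2A; bidirectional fit versus DMSO.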

Read-out in assay [3]: solute carrier (SLCO1B1), SLCO1B1 (gene 10599)
The assay is described as follows: LTEA_HepaRG_SLCO1B1: Life Technologies and Expression Analysis (LTEA) Assay for solute carrier (SLCO1B1) using HepaRG (AID 2283530; active means hit-call score of the fitted dose curve at least 0.9, where 1 is the maximum; inactive means score below 0.9). The note with it: mRNA level, 48 h; actives raise or lower the signal. A digest of the protocol:
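SLCO1B1 transcript read by qRT-PCR (Fluidigm arrays), normalized to three housekeeping genes, after 48 h chemical exposure of HepaRG cells; bidirectional concentration-response fitting versus 0.5% DMSO baseline. Eight-point half-log series, maximum 100 uM.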

Read-out in assay [4]: sulfotransferase 2A1 (SULT2A1), SULT2A1 (gene 6822)
The assay is described as follows: LTEA_HepaRG_SULT2A1: Life Technologies and Expression Analysis (LTEA) Assay for sulfotransferase 2A1 (SULT2A1) using HepaRG (AID 2283531; active means hit-call score of the fitted dose curve at least 0.9, where 1 is the maximum; inactive means score below 0.9). As to conditions: mRNA level, 48 h; actives raise or lower the signal. A digest of the protocol:
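HepaRG, 48 h chemical exposure, 8-pt half-log curve from 100 uM in 0.5% DMSO, duplicates. Readout: TaqMan qRT-PCR of SULT2A1 mRNA, housekeeping-normalized. Bidirectional fit vs DMSO baseline.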

Read-out in assay [5]: Transforming Growth Factor (TGFA), TGFA (gene 7039)
The assay is described as follows: LTEA_HepaRG_TGFA: Life Technologies and Expression Analysis (LTEA) Assay for Transforming Growth Factor (TGFA) using HepaRG (AID 2283532; active means hit-call score of the fitted dose curve at least 0.9, where 1 is the maximum; inactive means score below 0.9). As to conditions: mRNA level, 48 h; actives raise or lower the signal. A digest of the protocol: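 Differentiated HepaRG cells exposed 48 hours in serum-free induction medium, 0.5% DMSO vehicle, 8-point half-log series from 100 uM, in duplicate. TGFA mRNA by TaqMan qRT-PCR, normalised to ACTB, GAPDH, POLR2A; bidirectional fit versus DMSO.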

Read-out in assay [6]: Transforming Growth Factor (TGFB1), TGFB1 (gene 7040)
The assay can be described thus: LTEA_HepaRG_TGFB1: Life Technologies and Expression Analysis (LTEA) Assay for Transforming Growth Factor (TGFB1) Transporter using HepaRG (AID 2283533; active means hit-call score of the fitted dose curve at least 0.9, where 1 is the maximum; inactive means score below 0.9). The note with it: mRNA level, 48 h; actives raise or lower the signal. A digest of the protocol:
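qRT-PCR readout of TGFB1 transcript in HepaRG lysates, normalized to three housekeeping genes; gain or loss of signal fitted relative to 0.5% DMSO vehicle. Exposure: 48 h, 8-point curve from 100 uM, duplicate wells.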

Read-out in a further assay: TIMP1, TIMP1 (gene 7076)
The assay can be described thus: LTEA_HepaRG_TIMP1: Life Technologies and Expression Analysis (LTEA) Assay for TIMP1 using HepaRG (AID 2283534; active means hit-call score of the fitted dose curve at least 0.9, where 1 is the maximum; inactive means score below 0.9). As to conditions: mRNA level, 48 h; actives raise or lower the signal. Put shortly: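 HepaRG, 48 h exposure, 8-pt half-log series from 100 uM in 0.5% DMSO, duplicates; TIMP1 transcript by Fluidigm qRT-PCR, housekeeping-normalized; bidirectional curve fit vs DMSO baseline.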

Read-out in assay [7]: Tumor necrosis factor receptor 1 (TNFRSF1A), TNFRSF1A (gene 7132)
The assay is described as follows: LTEA_HepaRG_TNFRSF1A: Life Technologies and Expression Analysis (LTEA) Assay for Tumor necrosis factor receptor 1 (TNFRSF1A) using HepaRG (AID 2283535; active means hit-call score of the fitted dose curve at least 0.9, where 1 is the maximum; inactive means score below 0.9). The note with it: mRNA level, 48 h; actives raise or lower the signal. A digest of the protocol:
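HepaRG, 48 h plating then 48 h chemical exposure, serum-free induction media; 8-pt CRC from 100 uM, half-log, 0.5% DMSO vehicle, duplicates. Readout: TaqMan qRT-PCR (Fluidigm), housekeeping-gene normalized; bidirectional fit vs DMSO.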

Read-out in assay [8]: Thyroid Hormone Responsive (THRSP), THRSP (gene 7069)
The assay is described as follows: LTEA_HepaRG_THRSP: Life Technologies and Expression Analysis (LTEA) Assay for Thyroid Hormone Responsive (THRSP) using HepaRG (AID 2283536; active means hit-call score of the fitted dose curve at least 0.9, where 1 is the maximum; inactive means score below 0.9). As to conditions: mRNA level, 48 h; actives raise or lower the signal. Put shortly: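 Differentiated HepaRG cells treated 48 h in serum-free induction medium with 8 half-log concentrations up to 100 uM (0.5% DMSO), duplicates. THRSP mRNA by TaqMan qRT-PCR normalised to ACTB, GAPDH, POLR2A; bidirectional fit versus DMSO.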

Read-out in assay [9]: Cellular tumor antigen p53 (Homo sapiens) (UniProt P04637)
The assay is described as follows: LTEA_HepaRG_TP53: Life Technologies and Expression Analysis (LTEA) Assay for Tumor Protein P53 (TP53) using HepaRG (AID 2283537; active means hit-call score of the fitted dose curve at least 0.9, where 1 is the maximum; inactive means score below 0.9). As to conditions: mRNA level, 48 h; actives raise or lower the signal. Put shortly:
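Read-out is TP53 transcript level by microfluidic qRT-PCR, normalised to three housekeeping genes and fitted bidirectionally against DMSO. Human HepaRG cells received compounds for 48 h, highest concentration 100 uM.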

Read-out in assay [10]: UDP glucuronosyltransferase (UGT1A1), UGT1A1 (gene 54658)
The assay can be described thus: LTEA_HepaRG_UGT1A1: Life Technologies and Expression Analysis (LTEA) Assay for UDP glucuronosyltransferase (UGT1A1) using HepaRG (AID 2283538; active means hit-call score of the fitted dose curve at least 0.9, where 1 is the maximum; inactive means score below 0.9). The note with it: mRNA level, 48 h; actives raise or lower the signal. Put shortly:
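HepaRG cells, 0.5% DMSO vehicle, 48 h exposure in serum-free induction medium to 8-point half-log series topping at 100 uM, in duplicate. UGT1A1 mRNA by Fluidigm qRT-PCR, normalized to ACTB/GAPDH/POLR2A; bidirectional fit versus DMSO.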

Read-out in assay [11]: UDP glucuronosyltransferase (UGT1A6), UGT1A6 (gene 54578)
The assay can be described thus: LTEA_HepaRG_UGT1A6: Life Technologies and Expression Analysis (LTEA) Assay for UDP glucuronosyltransferase (UGT1A6) using HepaRG (AID 2283539; active means hit-call score of the fitted dose curve at least 0.9, where 1 is the maximum; inactive means score below 0.9). As to conditions: mRNA level, 48 h; actives raise or lower the signal. A digest of the protocol: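 qRT-PCR readout of UGT1A6 mRNA (normalized to ACTB/GAPDH/POLR2A) in differentiated HepaRG cells after 48 h chemical exposure; 8 concentrations, top 100 uM, half-log steps, 0.5% DMSO. Bidirectional curve fit relative to DMSO baseline.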

A short description of assay [12]: LTEA_HepaRG_LDH_cytotoxicity: Cytotoxicity Assessment in the Life Technologies and Expression Analysis (LTEA) Assay (AID 2283563).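 On AC50: LDH activity released into spent culture medium as a marker of cell death.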 Put shortly: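 HepaRG (human liver line), 48 h exposure, 8-pt half-log series from 100 uM, 0.5% DMSO vehicle, duplicates. Read-out: LDH in spent medium. Positive-direction fit vs DMSO baseline.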
Assay [13] can be described thus: TOX21_p53_BLA_p2_viability: Viability Assessment in the Tox21 HCT-116 p53 Agonism Beta-lactamase Assay, Phase 2 (AID 2283591).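 Further: compound exposure lasted 16 h at 37 °C; actives lower the ATP signal meaning cytotoxicity.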 Put shortly:
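HCT116 p53-bla cells, 4000/well, dosed after 5 h plating (217-fold dilution of DMSO stocks) and incubated 16 h at 37C. Viability taken as cellular ATP by CellTiter-Glo luminescence after 30 min RT; signal loss marks cytotoxicity.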

Assay [14] has as its target Cellular tumor antigen p53 (Homo sapiens) (UniProt P04637). The assay is described as follows: TOX21_p53_BLA_p2_ratio: Tox21 HCT-116 p53 Agonism Beta-lactamase Assay, Ratio, Phase 2 (AID 2283592). Put shortly:
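In this cell-based reporter format, HCT116 cells were dosed with chemicals delivered from DMSO by 217-fold dilution and incubated 16 h at 37C. Emission at 460 and 530 nm after 2 h CCF4-AM loading provided the ratio, fitted upward versus DMSO.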

Assay [15] shares this target. The assay is described as follows: TOX21_p53_BLA_p3_ratio: Tox21 HCT-116 p53 Agonism Beta-lactamase Assay, Ratio, Phase 3 (AID 2283596). A digest of the protocol:
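HCT116 p53-bla cells (4000/well) given compound in DMSO (217-fold dilution) after 5 h, incubated 16 h at 37C. CCF4-AM substrate 2 h at room temperature; 460/530 nm emission ratio, gain fitted against DMSO.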

The nature of assay [16]: TOX21_p53_BLA_p4_viability: Viability Assessment in the Tox21 HCT-116 p53 Agonism Beta-lactamase Assay, Phase 4 (AID 2283597).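 Further: hits lower the luminescence signal meaning cytotoxicity.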 A digest of the protocol:
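We seeded HCT116 p53 reporter cells at 4000/well and waited 5 h. We then added compounds in DMSO at a 217-fold dilution and incubated for 16 h. Viability was read as CellTiter-Glo luminescence after 30 min at RT.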

Assay [17] can be described thus: ATG_XTT_Cytotoxicity: Cytotoxicity Assessment in the Attagene TRANS-FACTORIAL HepG2 Assay (AID 2283584). Put shortly:
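XTT readout of cell number in transfected HepG2 cells, 24 h post-dosing; DMSO serves as negative control and baseline, with activity taken as loss of viability signal.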

The nature of assay [18]: TOX21_p53_BLA_p3_viability: Viability Assessment in the Tox21 HCT-116 p53 Agonism Beta-lactamase Assay, Phase 3 (AID 2283593).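 Further: cells exposed to compound for 16 h before reading.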 A digest of the protocol:
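HCT116 cells, 4000/well, dosed 5 h after plating by pin transfer (217-fold dilution from DMSO stock) and incubated 16 h at 37C, 5% CO2. Viability read as ATP luminescence with CellTiter-Glo after 30 min at room temperature.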

Read-out in assay [19]: X-box binding protein 1 (XBP1), XBP1 (gene 7494)
The assay can be described thus: LTEA_HepaRG_XBP1: Life Technologies and Expression Analysis (LTEA) Assay for X-box binding protein 1 (XBP1) using HepaRG (AID 2283540; active means hit-call score of the fitted dose curve at least 0.9, where 1 is the maximum; inactive means score below 0.9). The note with it: mRNA level, 48 h; actives raise or lower the signal. Put shortly: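 HepaRG, 48 h exposure, 8-pt half-log CRC top 100 uM, 0.5% DMSO vehicle, duplicates. Readout: TaqMan qRT-PCR of XBP1 mRNA, housekeeping-normalised (ACTB/GAPDH/POLR2A); bidirectional fit vs DMSO baseline.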

Here are results for four compounds from PubChem BioAssay (EPA / NIEHS).

By AC50 is commonly meant the midpoint of the concentration-response curve, whichever way the signal moves.

Several values for one entry are separate records, joined by “and”; a condition that tells them apart may be missing. Equal values may be shown once. Records with an inconclusive call do not appear. The source holds several records for some structures; these can differ, active in one and inactive in another. Activity calls are given as the source filed them. How the source made its calls, unless noted: active means hit-call score of the fitted dose curve at least 0.9, where 1 is the maximum; inconclusive means response in the unintended direction; inactive means score below 0.9.

Sequence of Signal transducer and activator of transcription 3 (Homo sapiens) (P40763 whole entry, looked up): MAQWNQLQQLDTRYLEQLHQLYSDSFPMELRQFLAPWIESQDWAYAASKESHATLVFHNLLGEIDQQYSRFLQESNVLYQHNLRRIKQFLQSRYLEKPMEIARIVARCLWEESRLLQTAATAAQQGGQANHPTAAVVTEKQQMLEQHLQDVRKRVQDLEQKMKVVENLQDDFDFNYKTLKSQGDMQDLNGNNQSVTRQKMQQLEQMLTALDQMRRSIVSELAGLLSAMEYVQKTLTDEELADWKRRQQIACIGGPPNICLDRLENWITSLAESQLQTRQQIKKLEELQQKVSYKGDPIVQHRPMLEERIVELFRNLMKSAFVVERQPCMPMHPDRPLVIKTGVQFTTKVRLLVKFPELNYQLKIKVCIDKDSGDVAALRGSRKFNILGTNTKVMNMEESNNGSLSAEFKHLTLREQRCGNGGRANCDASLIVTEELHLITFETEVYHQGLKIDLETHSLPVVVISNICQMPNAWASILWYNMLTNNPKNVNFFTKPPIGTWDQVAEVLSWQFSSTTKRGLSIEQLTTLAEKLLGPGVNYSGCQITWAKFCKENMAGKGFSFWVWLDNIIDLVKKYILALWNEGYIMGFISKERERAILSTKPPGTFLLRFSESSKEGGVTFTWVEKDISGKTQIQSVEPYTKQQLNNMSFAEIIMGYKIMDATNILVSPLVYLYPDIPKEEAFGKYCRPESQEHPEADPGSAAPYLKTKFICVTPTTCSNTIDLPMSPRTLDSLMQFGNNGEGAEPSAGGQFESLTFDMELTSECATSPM
Sequence of Cellular tumor antigen p53 (Homo sapiens) (P04637 whole entry, looked up): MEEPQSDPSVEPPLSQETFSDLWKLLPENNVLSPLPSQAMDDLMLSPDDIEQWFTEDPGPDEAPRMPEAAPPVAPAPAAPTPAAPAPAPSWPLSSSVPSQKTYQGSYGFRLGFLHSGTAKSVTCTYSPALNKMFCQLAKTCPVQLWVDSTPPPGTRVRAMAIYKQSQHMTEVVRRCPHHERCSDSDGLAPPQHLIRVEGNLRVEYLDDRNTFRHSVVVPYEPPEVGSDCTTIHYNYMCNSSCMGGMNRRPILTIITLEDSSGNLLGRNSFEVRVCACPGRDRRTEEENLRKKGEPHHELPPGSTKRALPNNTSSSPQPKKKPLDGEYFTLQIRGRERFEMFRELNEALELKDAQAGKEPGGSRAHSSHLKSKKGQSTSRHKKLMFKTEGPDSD

Take `Cc1cc(-c2ccc(N)c(C)c2)ccc1N`: the call in assay [1], in [2], in assay [3], in [4], in [5] and in assay [6] was inactive. Further, the outcome was “inactive” with TIMP1, TIMP1 (gene 7076); “inactive” in assay [7]; “inactive” in assay [8]; “inactive” in assay [9]; “inactive” in assay [11]; “inactive” in assay [12]. Also, the compound was classed as inactive in assay [13], in assay [14], in assay [15] and in assay [16]. Further, the AC50 was 26.7 µM (active) in assay [10] and 87.2 µM (active) in assay [14].

Consider `Clc1ccc(C(c2ccccc2Cl)C(Cl)(Cl)Cl)cc1` (centres undefined), for which the outcome in assay [1], in assay [2], in assay [3], in assay [4], in [5] and in assay [6] was inactive. In addition, the outcome in the assay with TIMP1, TIMP1 (gene 7076) was “inactive”; in assay [7] it was “inactive”; in assay [9], “inactive”; in assay [11], “inactive”; in assay [17], “inactive”; in assay [15] it was “inactive”. In addition, the half-maximal activity concentration (AC50) in assay [8] was 55.8 µM (active); in assay [10] it was 0.818 µM (active); in [12], 77.5 µM (active); in assay [13], 32.5 µM (active) and 55.2 µM (active); in assay [14], 47.2 µM (active) and 74.1 µM (active); in [18], 26.1 µM (active) and 68.2 µM (active). The AC50 in [15] is 46.3 µM (active); in assay [16] it was 30.2 µM (active) and 62.2 µM (active).

With `c1cc2ccc3cccc4ccc(c1)c2c34`, the compound was called inactive in assay [1], in [2], in assay [3], in assay [4], in [5] and in assay [6]. Also, the outcome with TIMP1, TIMP1 (gene 7076) was “inactive”; in assay [7], “inactive”; in assay [8], “inactive”; in [9], “inactive”; in [11] it was “inactive”; in assay [12], “inactive”. Further, the call in [17], in assay [13], in [14], in [18], in assay [15] and in assay [16] was inactive. Moreover, the AC50 in assay [10] was 10.7 µM (active).

In the case of `ClC(Cl)=C(c1ccc(Cl)cc1)c1ccc(Cl)cc1`, the outcome is “inactive” in assay [2]; “inactive” in assay [3]; “inactive” in assay [5]; “inactive” in [6]; “inactive” with TIMP1, TIMP1 (gene 7076); “inactive” in [7]. Besides, the outcome in assay [9], in assay [11], in [19], in [12], in assay [17] and in [13] was inactive. Also, the result in [14], in [18], in assay [15] and in assay [16] was inactive. Further, the AC50 in [4] is 12 µM (active); in [8] it was 77.6 µM (active); in assay [10] it was 13.1 µM (active); in [13], 55.6 µM (active); in assay [14], 87.7 µM (active); in assay [18] it was 58.4 µM (active).
